Measured values published in PubChem BioAssay.
Values without a mark were called inactive. How the calls were made is not given here.

target: Pantothenate synthetase (Mycobacterium tuberculosis (strain ATCC 25618 / H37Rv)) (UniProt P9WIL5); test: Coupled enzyme confirmation of inhibitors against recombinant Mtb PanC (AID 375); details: coupled enzyme assay; at 10 µM, stronger effect = higher value;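 further: 0% = full reaction with vehicle and 100% = no enzyme background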
Sequence (P9WIL5 whole entry, looked up): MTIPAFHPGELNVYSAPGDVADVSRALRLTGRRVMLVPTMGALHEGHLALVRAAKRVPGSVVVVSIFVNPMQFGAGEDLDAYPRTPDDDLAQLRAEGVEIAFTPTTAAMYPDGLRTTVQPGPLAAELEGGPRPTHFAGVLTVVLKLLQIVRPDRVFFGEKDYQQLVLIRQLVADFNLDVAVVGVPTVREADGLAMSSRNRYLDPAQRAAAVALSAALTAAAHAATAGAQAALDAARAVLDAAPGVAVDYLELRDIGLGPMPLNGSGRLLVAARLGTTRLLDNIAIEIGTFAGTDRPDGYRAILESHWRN

Row | Compound | inhibition [%]
1 | Cc1csc(OCc2ccc(C#N)cc2)n1 | 0
2 | COc1cccc(-c2cc(C(=O)N3CCc4ccccc4C3)no2)c1 | 10
3 | CC1CCN(C(=O)CSc2nnc(-c3cccnc3)n2C2CCCCC2)CC1 | 0
4 | Cc1ccc(OC(=O)CCc2c(C)nc3ncnn3c2C)cc1 | 0
5 | CC(=O)C(Sc1ncnc2c1nnn2-c1ccc(F)cc1)C(=O)N(C)C (stereo not given) | 0
6 | CCCCCc1nnc(NC(=O)Cc2cccs2)s1 | 0
7 | O=C1C2CC=CCC2C(=O)N1c1ccc(Cc2ccncc2)cc1 (stereo not given) | 0
8 | CCOc1ccc(S(=O)(=O)Nc2ccccc2C(=O)Nc2ccccc2N2CCOCC2)cc1 | 1
9 | COc1ccc(N2C(N)=C(C#N)C(c3cccnc3)C3=C2CC(C)(C)CC3=O)cc1 (stereo not given) | 0
10 | Cc1ccc2c(c1)CCCN2C(=O)C1CCCO1 (stereo not given) | 5
11 | CCOC(=O)N1CCN(C(=O)c2ccc3nc4ccsc4c(=O)n3c2)CC1 | 2
12 | CN(Cc1cnn(C)c1)C(=O)c1cc2ccccc2oc1=O | 3
13 | CCOc1ccc(S(=O)(=O)Nc2ccc(Cl)cn2)c(C)c1C | 0
14 | O=C(NCc1ccc2c(c1)OCO2)C1CCCN(S(=O)(=O)c2cccc3cccnc23)C1 (stereo not given) | 0
15 | COc1cccc(/C=N/n2c(C)nc3ccccc32)c1OC | 0
16 | C[C@H](NC(=O)Nc1cccc(C(F)(F)F)c1)C(=O)O | 0
17 | O=c1c(-c2ccc(Br)cc2)coc2c(CN3CCOCC3)c(O)ccc12 | 0
18 | CSc1nc2c(ccc3ccccc32)o1 | 2
19 | CC1(C)Cc2c(sc3c2C2=NCCN2C=N3)CS1 | 3
20 | CCC(=O)O[C@]1(C(=O)CCl)[C@@H](C)C[C@H]2[C@@H]3CCC4=CC(=O)C=C[C@]4(C)[C@@]3(F)[C@@H](O)C[C@@]21C | 0

Row | Compound | inhibition [%]
21 | Cn1c(=O)c2c(nc(Br)n2CCSc2ncccn2)n(C)c1=O | 9
22 | CCCC(=O)N1c2ccccc2NC2=C(C(=O)CCC2)C1c1ccc(F)cc1 (stereo not given) | 5
23 | CC(=O)Nc1ccc(NC(=O)C(C)Oc2ccccc2F)cc1 (stereo not given) | 0
24 | O=C(COc1ccc(S(=O)(=O)NC2CCCCC2)cc1)NCc1ccccn1 | 0
25 | CCOCCc1nnc(NC(=O)c2ccc(OC)c(OC)c2)s1 | 0
26 | CCOC(=O)Cc1c(C)c2c(O)cc(O)cc2oc1=O | 8
27 | COc1ccc(CC(=O)NC2CCN(CC(=O)Nc3ccc4c(c3)OCCO4)CC2)cc1OC | 0
28 | CCCc1nc(N2CCOCC2)c(C#N)c2c1CCCC2 | 4
29 | COc1cccc(OC)c1C(=O)n1nc(C)cc1C | 6
30 | Cc1nnc(N(C)C(=O)Cc2ccc3c(c2)OCO3)s1 | 0
31 | O=C(O)CCC(=O)Nc1ccc(S(=O)(=O)Nc2nccs2)cc1 | 0
32 | CCn1c(=O)c(C(=O)NCCc2ccccc2)c(O)c2ccccc21 | 0
33 | COc1ccccc1-c1nc2n(n1)C(c1ccc(Cl)cc1)C(C(N)=O)=C(C)N2 (stereo not given) | 0
34 | COc1cc(C(=O)Nc2cc(C)ccn2)cc(OC)c1OC | 0
35 | COc1ccccc1NC(=O)NCc1ccc2c(c1)OCO2 | 1
36 | CN(C)/C=C(\C#N)c1nc2ccccc2[nH]1 | 0
37 | COc1ccc2c(c1)[nH]c1c(=O)n(CCN(C)C)cnc12 | 0
38 | CCOC(=O)CC(NS(=O)(=O)c1ccc(NC(C)=O)cc1)c1ccc(OCC)cc1 (stereo not given) | 5
39 | Cc1nnc(NCc2n[nH]c(=O)c3ccccc23)c2ccccc12 | 13
40 | CCCCS(=O)(=O)NC1=NCN(CCOC(=O)c2ccccc2)CN1 | 0
